# In all, about 33,000 sequences were measured (“E-score (-0.5 to 0.5)”: median about -0.0014, highest 2% from about 0.25 on). This excerpt belongs to a sample that is enriched for the highest values.
# Target: T1, Cad1 (UniProt P24813)
# T1 sequence: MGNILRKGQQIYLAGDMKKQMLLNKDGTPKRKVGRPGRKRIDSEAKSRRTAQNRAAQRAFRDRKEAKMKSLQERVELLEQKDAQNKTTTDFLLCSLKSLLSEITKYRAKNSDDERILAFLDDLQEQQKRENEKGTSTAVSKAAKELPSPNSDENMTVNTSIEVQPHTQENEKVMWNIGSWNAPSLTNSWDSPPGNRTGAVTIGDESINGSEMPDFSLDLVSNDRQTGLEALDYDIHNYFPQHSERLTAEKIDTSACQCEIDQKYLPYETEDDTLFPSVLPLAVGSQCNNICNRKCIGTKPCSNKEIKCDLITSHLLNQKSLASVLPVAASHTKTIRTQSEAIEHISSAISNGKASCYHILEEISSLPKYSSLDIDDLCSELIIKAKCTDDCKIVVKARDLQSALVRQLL
# Experiment: PBM E-score (8-mer binding enrichment) (E-score (-0.5 to 0.5)); higher = stronger / more preferred TF binding
# Settings: protein concentration: 100 nM; construct: GST-full length
# Method: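 Universal 'all 10-mer' protein binding microarrays (Agilent AMADID 015681) probed with GST-tagged S. cerevisiae TFs (full-length or DBD) made by in vitro transcription/translation (PURExpress), about 100-200 nM. Bound TF was detected with fluorescent anti-GST. Each ungapped 8-mer (which stands for itself and its reverse complement) is scored by the PBM enrichment score (E-score), a modified Wilcoxon-Mann-Whitney statistic from -0.5 to +0.5, computed with the Universal PBM Analysis Suite. Scale: above 0.35 generally sequence-specific binding.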
row,Sequence,PBM E-score
1,AATATAGC,0.0229
2,ACTTACTA,0.184
3,CCAGACAA,0.0234
4,ATTGGCTC,0.0265
5,CCGATGAG,0.0417
6,ATGACAAC,0.183
7,AACGGATA,0.252
8,ATCGGTAG,0.0904
9,AACTAATT,0.217
10,TTAGTAAA,0.339
11,ACCACCAA,-0.0937
12,TGTTATAA,0.253
13,CTTAAGCC,0.00617
14,TAAATATA,0.277
15,AATAATAC,0.205
16,CCGGTTAG,0.0658
17,AGTTCATC,0.0446
18,CTAAGCAA,0.0503
19,GGCCTCAA,-0.0369
20,CGCGAAAA,0.246
21,GATTGACC,-0.149
22,ATTAGCAG,0.0216
23,GACCGTAA,-0.061
24,CACTAAAA,0.19
25,GCCTATAC,-0.214

row,Sequence,PBM E-score
1,AGTTTGTG,-0.0199
2,AGGCCGAA,-0.0603
3,GGCGCTTA,-0.0696
4,CATGTAAG,0.129
5,AATAAATT,0.282
6,ATTAACAA,0.201
7,AACGCCAT,-0.0315
8,ATATATTA,0.368
9,GCGAGGCC,-0.113
10,AATTCGGT,0.266
11,ATTTAGTC,0.18
12,ACGCAGGG,-0.155
13,TCGTCTAA,-0.0389
14,AAAATTAC,0.072
15,AGAAAGCC,-0.051
16,AAACTTAC,0.0226
17,AGCGGACC,-0.113
18,GTTGCTTA,0.261
19,GTTGCAGA,-0.0187
20,CGAACAAG,0.128
21,CTCTCTTC,-0.215
22,TCGCGAGA,0.165
23,CGGCGCGA,0.203
24,GTTGTTAA,0.259
25,CGTATTAG,0.165

row,Sequence,PBM E-score
1,CGAGACCA,-0.0428
2,ACTCGCGG,0.0242
3,AATACTAA,0.253
4,AACTTATA,0.257
5,AAGTCTGG,0.105
6,ATATATCA,0.134
7,CGATCCGC,0.163
8,CGCTCAAA,0.0635
9,GTCACTTA,0.151
10,ATCTCGCG,0.256
11,CACGGATA,0.22
12,ATAGACCG,-0.0498
13,ATAAGCAC,0.208
14,CACCGTGC,0.161
15,CCTGATTC,0.0985
16,ATTAATTA,0.263
17,CTATATAC,0.27
18,GTCTGCGA,0.0486
19,GGGGATGA,-0.094
20,TAATACTA,0.303
21,CTTATTAC,0.218
22,ATCATAAC,0.273
23,TAAACTAA,0.186
24,AGTATATA,0.285
25,GGCAGTCA,-0.00415

row,Sequence,PBM E-score
1,CACGTCTG,0.134
2,CATATCGC,0.0925
3,AGTAAGCA,0.241
4,CAACCGCA,0.066
5,GCAATTGA,0.118
6,GTGCTCTA,-0.119
7,CATAATTC,0.0611
8,CACTAATA,0.183
9,ATCTCGCC,-0.0589
10,CATTAATG,0.198
11,ATTTGAAA,0.251
12,ACTAAAAA,0.107
13,CGCGGATC,0.0644
14,AGTTTTGG,0.127
15,CAGCTCGA,0.0283
16,CGACGTTC,-0.265
17,CATCCGTC,-0.00289
18,AAATCCTC,-0.0802
19,ACGCGTCA,0.198
20,ATTATAAA,0.276
21,CCTAGCAC,-0.199
22,AGACCGGA,-0.062
23,AACTTATT,0.142
24,GTTAACTA,0.274
25,CACGCTGA,0.143

row,Sequence,PBM E-score
1,ACTGCACT,0.0895
2,TCTGAACA,0.184
3,CTATTACA,0.123
4,ACAATACA,0.0445
5,AGCGAACA,0.195
6,CGAATAGC,0.0486
7,GTTTACTA,0.195
8,ATACATAT,0.286
9,TTAACTAA,0.291
10,CCGCGCGG,0.417
11,TACAACTA,0.0174
12,AGGGATCG,-0.207
13,AGCAATCA,0.216
14,AATATCCA,0.0727
15,GGTCTCAA,-0.0801
16,AATAATCA,0.218
17,AGCTCCGG,-0.115
18,AATTAAGT,0.181
19,AAAGCCTC,-0.186
20,GAACAACA,-0.043
21,GTGTCACA,0.252
22,TCCTCAAA,-0.166
23,ACCCGCGC,0.256
24,ACACTTTA,0.0868
25,GACCCGGC,-0.0968

row,Sequence,PBM E-score
1,CACCGTGG,-0.018
2,ATAAACCC,0.0626
3,ATAGGCGC,0.0733
4,GTTATTTA,0.153
5,ACGGATAA,0.0973
6,ATTACACA,0.284
7,GCTCATGA,0.0686
8,GGACCACA,0.137
9,GGCGCGTA,-0.0178
10,CATAGTAA,0.141
11,ATGCCTTC,-0.162
12,AGATTACG,0.252
13,CGAACCGC,-0.0247
14,CTGTCACA,0.0656
15,CGTATGGC,0.14
16,ACTGGTCA,-0.0283
17,GCATGACA,0.0476
18,ATTACATG,0.301
19,ATCGCCCG,-0.0312
20,GCTATCGA,-0.0158
21,ACTAATTG,0.197
22,AAAGATTA,0.152
23,CTAGGTGC,-0.221
24,CACTGCGC,-0.0286
25,GCGCTTAC,0.299

row,Sequence,PBM E-score
1,ATAATACG,0.186
2,AGAACGCG,0.0894
3,CTACTGCC,-0.162
4,ATGTGCCC,-0.071
5,TCTTATAA,0.0694
6,GACTAGTA,-0.117
7,ATGGACCC,-0.0809
8,AATAAAGA,0.195
9,CCTTGGGA,-0.00782
10,CCTCCATA,-0.254
11,GCTTAGTA,0.344
12,AAGCCCTT,-0.0922
13,GGCTGACA,0.313
14,GTCGGATA,0.0779
15,GGTAATTA,0.186
16,AGTTTCCG,0.105
17,AGCTCGCC,-0.0374
18,GCGGGTCC,-0.207
19,CGAGCTTA,0.214
20,ATAACGAC,0.189
21,ATTGTTAA,0.0122
22,AAAGAACA,0.0562
